17 compounds from PubChem BioAssay (NCATS) can be followed below.

Experiment [1] deals with Lysosomal acid glucosylceramidase (Homo sapiens) (UniProt P04062). Description: Glucocerebrosidase-p2 (AID 348; in the data active means potency below about 10 µM; further: potency means the concentration at half of the fitted maximal effect). Conditions: purified GBA, blue fluorogenic substrate, 40 min. An outline of the steps:
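Normal human glucocerebrosidase (0.2 nM) with blue fluorogenic substrate (80 uM final) in citrate/phosphate pH 5.9 with 10mM sodium taurocholate, 0.01% tween-20; 40 min RT, NaOH/glycine stop; fluorescence Ex 365/Em 440; AC50 from a titration from 0.6 nM upwards.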

A short description of experiment [2]: AP1 Signaling Pathway (AID 357).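 Further: ME-180 reporter cells stimulated with EGF at its EC50 level; on the % scale 0 is the no-effect control and ±100 the full control effect.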 Conditions: ME-180 AP-1-bla reporter, EGF-induced, beta-lactamase ratio, 5 h; at 7.69 µM (top of the series) unless noted. The method, boiled down:
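First, ME-180 AP-1-bla cells were cultured overnight at 37 °C in low-serum Opti-MEM. Next, titrated compounds with EC50 EGF were incubated 5 hours. Finally, CCF4 was added for 2.5 hours and the 460/530 nm ratio recorded.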

Experiment [3] can be described thus: NFAT Signaling Pathway (AID 444).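 Further: carbachol stimulus at about its EC50 of 1 µM final; on the % scale 0 is the no-effect control and ±100 the full control effect.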 The note with it: Jurkat NFAT-bla M1, carbachol, beta-lactamase ratio, 5 h; at 7.69 µM (top of the series) unless noted. The method, boiled down: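 Jurkat cells carrying an NFAT-driven β-lactamase reporter and co-transfected muscarinic M1 receptor were treated with compound plus carbachol (1 uM final, an EC50 level) for 5 h at 37 °C. CCF4 loading followed for 1 h at RT; 460/530 nm ratio gave %activity.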

Experiment [4] is described as follows: Stat Signaling Pathway (AID 446).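 Further: ME-180 cervical cancer cells given 40 pM IL-6 alongside compound; SIE-controlled beta-lactamase reporter measured as 460/530 nm FRET emission ratio; on the % scale 0 is the no-effect control and ±100 the full control effect.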 Conditions: ME-180 (cervical carcinoma) SIE beta-lactamase reporter, IL-6 stimulated, 5 h; at 7.69 µM (top of the series) unless noted. An outline of the steps: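 Compound effects on IL-6-induced STAT reporter activity were measured in ME-180 cells. After overnight culture, cells were co-treated with 40 pM IL-6 for 5 hrs before beta-lactamase substrate loading at room temperature.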

The target in experiment [5] is Glucocorticoid receptor (Homo sapiens) (UniProt P04150). The experiment in a line: GR-GFP Redistribution (AID 450;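 active means compounds whose dose series gives a full or clear partial fitted curve of increased nuclear translocation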; further: potency means the concentration at half of the fitted maximal effect). Conditions: U2OS GR-GFP nuclear translocation, laser cytometry, 2 h.
For experiment [6] the target is unchanged. Description: GR-EFC Redistribution (AID 451; calls by dose curve; further: potency means the concentration at half of the fitted maximal effect). The note with it: CHO-K1 GR-EFC translocation, beta-gal luminescence, 2 h. The method, boiled down:
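CHO-K1 cells stably expressing nuclear-localized β-gal enzyme acceptor and GR fused C-terminally to the enzyme donor fragment; ligand-driven nuclear translocation restores β-gal by complementation. Compounds titrated up to 46 uM final, 2 h at 37 °C; luminescence read.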

The target of experiment [7] is Mitogen-activated protein kinase 10 (Mus musculus) (UniProt Q61831). The experiment in a line: JNK3 AlphaScreen Assay (AID 530).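 Further: kinase came from lysate of stimulated human HepG2 cells; on the % scale 0 is the no-effect control and ±100 the full control effect.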 Conditions: JNK3 lysate, c-Jun phosphorylation; series mostly up to 11.4 µM. An outline of the steps: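 Phosphorylation of biotinylated GST-cJun(1-79) at Ser73 is measured by AlphaScreen proximity luminescence. Enzyme is JNK3 in HepG2 lysates activated with interleukin-1beta and tumor necrosis factor alpha; ATP is 10 uM final.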

The target of experiment [8] is 3',5'-cyclic-AMP phosphodiesterase 4B (Homo sapiens) (UniProt Q07343). The experiment in a line: qHTS Assay for Inhibitors of PDE-IV (AID 607; active means well fitted activation curve with a large enough effect in the main read-out, with a control signal flat, not every such curve was filed as active; further: % of control where 0% means no effect). Conditions: HEK293 ACTOne CNG channel cells, membrane potential fluorescence; series mostly up to 22.9 µM. An outline of the steps:
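ACTOne HEK293 cells carry a modified cAMP-gated CNG channel and express endogenous PDE4; plated 1000 cells/well, compounds up to 22.9 uM final. Membrane-potential dye fluorescence (ex 535/em 590) was read; parental cells received 10 uM forskolin + 100 uM RO 20-1724.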

A number with no mark means an inactive call. Results filed as inconclusive are left out. Activity calls are given as the source filed them. Unless noted, the call rests on the fitted dose curve; in most records, active means well fitted curve in either direction with a large enough effect (not every such curve was filed as active); inconclusive means small, poorly fitted or top-dose-only effect, or another doubt; inactive means flat fitted curve, though single readings scatter. Where only a bound is given, the exact number is not on record here.

Chain of Lysosomal acid glucosylceramidase (Homo sapiens) (P04062 whole entry, looked up): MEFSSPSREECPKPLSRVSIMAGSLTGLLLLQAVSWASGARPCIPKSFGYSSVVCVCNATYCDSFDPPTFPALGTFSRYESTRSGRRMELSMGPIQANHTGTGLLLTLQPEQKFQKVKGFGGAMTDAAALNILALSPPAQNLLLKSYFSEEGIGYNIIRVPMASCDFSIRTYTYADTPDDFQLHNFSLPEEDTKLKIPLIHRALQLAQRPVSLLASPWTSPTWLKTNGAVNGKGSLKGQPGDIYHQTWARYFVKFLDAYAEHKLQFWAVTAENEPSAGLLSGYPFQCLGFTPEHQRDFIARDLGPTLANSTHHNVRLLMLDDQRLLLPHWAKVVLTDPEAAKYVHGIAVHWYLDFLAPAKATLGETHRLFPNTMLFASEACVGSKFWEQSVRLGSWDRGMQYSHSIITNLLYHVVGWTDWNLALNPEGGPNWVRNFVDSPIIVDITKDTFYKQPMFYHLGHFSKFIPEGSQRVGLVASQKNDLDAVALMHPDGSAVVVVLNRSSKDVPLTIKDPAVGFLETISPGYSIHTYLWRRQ
Chain of Glucocorticoid receptor (Homo sapiens) (P04150 whole entry, looked up): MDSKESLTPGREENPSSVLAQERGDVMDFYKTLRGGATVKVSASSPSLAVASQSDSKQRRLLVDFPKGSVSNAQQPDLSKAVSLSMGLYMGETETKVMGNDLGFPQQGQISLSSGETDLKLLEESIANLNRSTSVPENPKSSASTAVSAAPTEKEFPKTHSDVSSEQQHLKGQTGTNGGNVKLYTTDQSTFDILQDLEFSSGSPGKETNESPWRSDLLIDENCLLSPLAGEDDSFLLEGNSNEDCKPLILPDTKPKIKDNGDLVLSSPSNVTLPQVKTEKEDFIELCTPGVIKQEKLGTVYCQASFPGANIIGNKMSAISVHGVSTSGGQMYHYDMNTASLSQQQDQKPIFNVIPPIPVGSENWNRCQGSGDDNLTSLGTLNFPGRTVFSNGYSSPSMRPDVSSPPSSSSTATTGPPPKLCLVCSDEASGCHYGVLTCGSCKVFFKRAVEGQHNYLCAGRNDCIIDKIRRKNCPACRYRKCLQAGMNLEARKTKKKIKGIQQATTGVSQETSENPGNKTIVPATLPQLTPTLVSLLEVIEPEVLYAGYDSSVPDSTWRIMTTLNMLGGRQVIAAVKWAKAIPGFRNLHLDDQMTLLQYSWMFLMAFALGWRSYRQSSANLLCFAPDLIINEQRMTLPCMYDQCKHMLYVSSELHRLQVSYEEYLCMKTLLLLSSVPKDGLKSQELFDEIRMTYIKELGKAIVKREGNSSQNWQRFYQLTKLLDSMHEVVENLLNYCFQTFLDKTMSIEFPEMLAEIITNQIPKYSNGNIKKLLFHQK
Chain of 3',5'-cyclic-AMP phosphodiesterase 4B (Homo sapiens) (Q07343 whole entry, looked up): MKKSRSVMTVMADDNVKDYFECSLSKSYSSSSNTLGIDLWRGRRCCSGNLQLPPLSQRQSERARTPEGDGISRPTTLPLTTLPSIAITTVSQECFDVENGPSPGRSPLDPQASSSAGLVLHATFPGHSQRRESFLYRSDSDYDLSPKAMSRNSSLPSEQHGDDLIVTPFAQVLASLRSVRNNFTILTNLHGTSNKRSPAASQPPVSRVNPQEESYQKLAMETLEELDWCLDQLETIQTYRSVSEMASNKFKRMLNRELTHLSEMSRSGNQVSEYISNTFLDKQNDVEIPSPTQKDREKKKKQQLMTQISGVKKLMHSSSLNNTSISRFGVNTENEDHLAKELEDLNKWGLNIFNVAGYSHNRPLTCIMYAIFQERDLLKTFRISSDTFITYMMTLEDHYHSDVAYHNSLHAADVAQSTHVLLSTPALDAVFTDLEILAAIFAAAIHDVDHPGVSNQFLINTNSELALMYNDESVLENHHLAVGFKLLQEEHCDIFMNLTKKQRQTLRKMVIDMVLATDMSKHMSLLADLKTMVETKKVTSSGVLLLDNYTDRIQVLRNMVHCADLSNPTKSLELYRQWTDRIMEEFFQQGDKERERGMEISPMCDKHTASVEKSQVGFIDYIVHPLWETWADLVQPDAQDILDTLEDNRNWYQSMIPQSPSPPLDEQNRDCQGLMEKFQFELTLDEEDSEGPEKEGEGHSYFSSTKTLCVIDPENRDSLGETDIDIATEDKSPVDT

Regarding `N[C@@H](CSC1(c2ccc(Cl)cc2)c2ccccc2-c2ccccc21)C(=O)O`, the Potency in experiment [1] is more than 11.4 µM; in experiment [5], more than 46 µM; in experiment [6], more than 9.22 µM. Also, the results for the activity change, negative = inhibition in experiment [2] and in experiment [3] were -8.46% and 10.1%, respectively. The activity, negative = inhibition in experiment [4] was -2.38%. In addition, the Potency result in experiment [7] and in experiment [8] was “inactive” in each case.

`O=C(NCc1cccs1)O[C@H]1C[C@H]2CC[C@@H]1C2`: the figures for the Potency in experiment [1], in experiment [5] and in experiment [6] were more than 11.4 µM, more than 46 µM and more than 9.22 µM, respectively. Moreover, the activity change, negative = inhibition in experiment [2] was 19.6%; in experiment [3] it was 16.7%. In experiment [4], the activity, negative = inhibition is 8.46%. In addition, the Potency result in experiment [7] and in experiment [8] was “inactive” in each case.

Take `Cc1ccc(C)c([C@@H]2NC(=O)c3ccccc3N2)c1`: the Potency was more than 11.4 µM in experiment [1], more than 46 µM in experiment [5] and more than 9.22 µM in experiment [6]. The activity change, negative = inhibition is -2.78% in experiment [2] and -14.2% in experiment [3]. Besides, the activity, negative = inhibition in experiment [4] is -1.94%. In addition, the Potency result in experiment [7] and in experiment [8] was “inactive” throughout.

Take `O=C(O)CSc1ccc([N+](=O)[O-])cc1[N+](=O)[O-]`: the Potency in experiment [1] was more than 11.4 µM; in experiment [5], more than 46 µM; in experiment [6], more than 9.22 µM. Moreover, the results for the activity change, negative = inhibition in experiment [2] and in experiment [3] were 10.9% and -3.03%, respectively. For the same compound, the activity, negative = inhibition in experiment [4] was 9.83%. In addition, the Potency result in experiment [7] and in experiment [8] was “inactive” in each case.

As for `NNC(=O)[C@@H](O)[C@H](O)C(=O)NN`, the Potency in experiment [1] was more than 11.4 µM; in experiment [5], more than 46 µM; in experiment [6], more than 9.22 µM. Also, the activity change, negative = inhibition was -1.69% in experiment [2] and 10.2% in experiment [3]. Further, in experiment [4], the activity, negative = inhibition is -2.25%. Further, the Potency result in experiment [7] and in experiment [8] was “inactive” in each case.

In the case of `CCCNc1ncnc2[nH]ncc12`, the Potency in experiment [1] was more than 11.4 µM; in experiment [5], more than 46 µM; in experiment [6] it was more than 9.22 µM. The activity change, negative = inhibition in experiment [2] is -4.57%; in experiment [3] it was 5.61%. Also, in experiment [4], the activity, negative = inhibition was -1.7%. Moreover, the Potency entry in experiment [7] and in experiment [8] was “inactive” in each case.

In the case of `C(=N/Nc1ccccn1)/c1cccnc1`, the Potency is more than 11.4 µM in experiment [1], more than 46 µM in experiment [5] and more than 9.22 µM in experiment [6]. The activity change, negative = inhibition in experiment [2] is 3.9%; in experiment [3] it was 5.25%. Moreover, the activity, negative = inhibition in experiment [4] is 2.75%. Moreover, the Potency entry in experiment [7] and in experiment [8] was “inactive” in each case.

Consider `N=C(N)C(N=Nc1ccccc1)C(=N)N` (stereo unspecified), for which the Potency in experiment [1] is more than 11.4 µM; in experiment [5], more than 46 µM; in experiment [6] it was more than 9.22 µM. Also, the activity change, negative = inhibition in experiment [2] was 1.88%; in experiment [3], 3.59%. In addition, in experiment [4], the activity, negative = inhibition is 1.6%. Also, the Potency entry in experiment [7] and in experiment [8] was “inactive” throughout.

In the case of `CSc1ccc(NC(=O)[C@H]2CCCC[C@@H]2C(=O)O)cc1`, the Potency in experiment [1] is more than 11.4 µM; in experiment [5], more than 46 µM; in experiment [6], more than 9.22 µM. For the same compound, the activity change, negative = inhibition in experiment [2] is 2.18%; in experiment [3], 4.17%. Besides, the activity, negative = inhibition in experiment [4] was 3.36%. Also, the Potency result in experiment [7] and in experiment [8] was “inactive” in each case.

Take `CC(C)=CCNc1ncnc2nc[nH]c12`: the Potency in experiment [1] is more than 11.4 µM; in experiment [5], more than 46 µM; in experiment [6], more than 9.22 µM. The activity change, negative = inhibition in experiment [2] was 3.85%; in experiment [3] it was 6.81%. Also, in experiment [4], the activity, negative = inhibition is 5.75%. In addition, the Potency result in experiment [7] and in experiment [8] was “inactive” each time.

`CC(C)[C@H](N=Cc1ccccc1O)C(=O)O`: the values for the Potency in experiment [1], in experiment [5] and in experiment [6] were more than 11.4 µM, more than 46 µM and more than 9.22 µM, respectively. Besides, the results for the activity change, negative = inhibition in experiment [2] and in experiment [3] were -4.87% and 4.44%, respectively. The activity, negative = inhibition in experiment [4] was -0.012%. Further, the Potency result in experiment [7] and in experiment [8] was “inactive” in each case.

Turning to `NC(=O)[C@@H]1CCCNC1`, the Potency in experiment [1] is more than 11.4 µM; in experiment [5] it was more than 46 µM; in experiment [6], more than 9.22 µM. Besides, the activity change, negative = inhibition is 9.79% in experiment [2] and 6.45% in experiment [3]. In addition, in experiment [4], the activity, negative = inhibition is 14.3%. Also, the Potency entry in experiment [7] and in experiment [8] was “inactive” in each case.

As for `C[C@@H](SCc1ccccc1)C(=O)O`, the Potency in experiment [1] was more than 11.4 µM; in experiment [5] it was more than 46 µM; in experiment [6], more than 9.22 µM. For the same compound, the activity change, negative = inhibition in experiment [2] is -4.75%; in experiment [3] it was 12.1%. In experiment [4], the activity, negative = inhibition was -3.81%. In addition, the Potency entry in experiment [7] and in experiment [8] was “inactive” each time.

For the compound `CN1CCN(c2ccc3nc(-c4ccc5nc(-c6ccc(O)cc6)[nH]c5c4)[nH]c3c2)CC1`, the Potency is more than 11.4 µM in experiment [1], more than 46 µM in experiment [5] and more than 9.22 µM in experiment [6]. For the same compound, the activity change, negative = inhibition is -22.4% in experiment [2] and -8.32% in experiment [3]. For the same compound, in experiment [4], the activity, negative = inhibition is 23.8%. Moreover, the Potency entry in experiment [7] and in experiment [8] was “inactive” in each case.

Take `C[N+](C)(N)Cc1nc(-c2ccc(Cl)cc2)no1`: the Potency in experiment [1] was more than 11.4 µM; in experiment [5], more than 46 µM; in experiment [6], more than 9.22 µM. Further, the activity change, negative = inhibition in experiment [2] is 3.76%; in experiment [3], -6.01%. In addition, the activity, negative = inhibition in experiment [4] is 4.26%. Moreover, the Potency entry in experiment [7] and in experiment [8] was “inactive” each time.

Take `Cc1cc(=O)[nH]c2cc3oc4ccccc4c3cc12`: the Potency is more than 11.4 µM in experiment [1], more than 46 µM in experiment [5] and more than 9.22 µM in experiment [6]. The figures for the activity change, negative = inhibition in experiment [2] and in experiment [3] were 6.73% and 8.67%, respectively. In addition, in experiment [4], the activity, negative = inhibition is -1.36%. Further, the Potency result in experiment [7] and in experiment [8] was “inactive” each time.

Regarding `Ic1ccc2c(c1)N(c1ccccc1)c1cc(Nc3ccc4nc5ccc(I)cc5[n+](-c5ccccc5)c4c3)ccc1N2`, the Potency in experiment [1] is 7.99 µM (active); in experiment [5], more than 46 µM; in experiment [6], more than 9.22 µM. Further, the activity change, negative = inhibition in experiment [2] was -4%; in experiment [3], -3.73%. Besides, the activity, negative = inhibition in experiment [4] was -4.86%. For the same compound, the Potency entry in experiment [7] and in experiment [8] was “inactive” in each case.
